The text below walks through data of PubChem BioAssay AID624296 (National Center for Advancing Translational Sciences (NCATS), 2012).

Screen size: about 350,000 compounds; about 9,900 (2.8%) were called active. Roughly 15% stayed inconclusive and do not appear here. Many of the other results were omitted from the sample, so actives are more common in it than they were. Unmarked numbers belong to inactive results. Calls follow the shape of the dose curve; as a rule, active = well fitted activation curve with a large enough effect; inconclusive = small, poorly fitted or top-dose-only effect; inactive = no such curve, though single readings can be large or run the other way.
Potency is read from the fitted curve at half-maximal effect.

The nature of this assay: A quantitative high throughput screen for small molecules that induce DNA re-replication in MCF 10a normal breast cells. Also: nearly all actives have a fitted effect of over 50% in size. As to activity, positive = re-replication: % of control where 0% means no effect. The following applies: MCF 10A DNA re-replication, Hoechst nuclear intensity, 48 h; series mostly up to 46.1 µM; activity, positive = re-replication: at the top concentration.
Regarding `COc1cc(NS(=O)(=O)c2ccc(N/C=C(\C=O)c3nc4cc(Cl)ccc4o3)cc2)nc(OC)n1`, the Potency was 20.6 µM (active).

In the case of `C#CCOCCOCCOCCNc1nc(N2CCN(C(=O)Cn3cc(CCO)nn3)CC2)nc(N2CCN(C(=O)Cn3cc(CCCN=C(N)N)nn3)CC2)n1`, the “activity, positive = re-replication” value is 3.26%.

For the compound `O=C(NCCc1ccco1)c1ccc(OCc2cn3ccccc3n2)cc1`, the “activity, positive = re-replication” value is 3.69%.

Take `Cc1ccc(S(=O)(=O)N(C)C)cc1NC(=O)c1ccc(-n2cncn2)c([N+](=O)[O-])c1`: the “activity, positive = re-replication” value was 1.7%.

As to `Cn1c(=O)c2c(nc(SCC(=O)Nc3ccccc3N3CCCCC3)n2C)n(C)c1=O`, the “activity, positive = re-replication” value is 2.92%.

As for `CC(C)(C)c1ccc(/C=C/C(=O)NC2CCS(=O)(=O)C2)cc1` (stereo not given), the Potency was 0.92 µM (active).

Regarding `COc1cccc(CC(=NO)c2cccc(OC)c2)c1`, the “activity, positive = re-replication” value is 2.69%.

With `CCOc1ccc(N2C(=O)CSC2=NC#N)cc1`, the “activity, positive = re-replication” value is 0.981%.

`O=C(COC(=O)COc1cc(Cl)c(Cl)cc1Cl)NC1CC1`: the “activity, positive = re-replication” value was 1.27%.

`COc1cc2c(cc1OC)C1C(=O)c3cc(OS(C)(=O)=O)c(OC)cc3C1N(C)C2=O` (stereo not given): the “activity, positive = re-replication” value is 11.8%.

On to `Cn1nccc1C(=O)NC1CCCc2c1cnn2-c1ccccc1F` (stereo not given), for which the “activity, positive = re-replication” value was 10.6%.

On to `COc1cc(NC(=O)c2cncc(-c3ccc(C#N)cc3)c2)cc(C(=O)Nc2cccc(C(F)(F)F)c2)c1`, for which the Potency is 13 µM (active).

As for `COc1ccc(OCCCC(=O)Nc2cccc(S(=O)(=O)N3CCCCCC3)c2)cc1`, the “activity, positive = re-replication” value was 15.5%.

Consider `CC(C(=O)NC1CCCC1)N1CCN(S(=O)(=O)c2ccccc2Cl)CC1` (stereo not given), for which the “activity, positive = re-replication” value is 5.71%.

For `CCC1(C)NC(=O)N(CC(=O)N2CCN(c3cccc(Cl)c3)CC2)C1=O` (stereo not given), the “activity, positive = re-replication” value was -4.79%.

For `Cc1cccc(-c2ncc(CN3CCC(CO)(CCCc4ccccc4)CC3)cn2)c1`, the Potency was 18.4 µM (active).

On to `CN(c1ccccc1)S(=O)(=O)c1ccc(Cl)c(C(=O)OCC(=O)NCc2ccco2)c1`, for which the “activity, positive = re-replication” value was 1.68%.

For the compound `Cc1nc2ccccc2c(C(=O)O)c1-c1ccccn1`, the “activity, positive = re-replication” value is 0.373%.

For the compound `CC(=O)Nc1ccc(C(=O)Nc2cc(S(=O)(=O)N3CCOCC3)ccc2N2CCOCC2)cc1`, the “activity, positive = re-replication” value is -7.14%.

In the case of `N/C(=N\OC(=O)c1ccc2c(c1)OCO2)c1ccc(Br)cc1`, the “activity, positive = re-replication” value is 0.704%.

As to `CCOc1cccc(=O)c2c(C)n(CC3CCCO3)c(C)c12` (stereo not given), the “activity, positive = re-replication” value is 10.7%.

As for `Cc1csc(=O)n1CCC(=O)OCC(=O)NNC(=O)c1ccc(Br)cc1`, the “activity, positive = re-replication” value is -8.04%.

Take `OC1CCCN(c2ncnc3c2nnn3Cc2c(F)cccc2Cl)C1` (stereo not given): the Potency is 16.4 µM (active).

Turning to `COC(=O)c1sc(-c2ccc(C(C)(C)C)cc2)cc1NC(=O)/C=C/C(=O)O`, the Potency is 16.4 µM (active).

As to `Cc1ccc(NC(=O)CN(C)C(=O)c2cccc(S(=O)(=O)N3CCCC3)c2)cc1`, the “activity, positive = re-replication” value was -4.81%.

For `COc1ccc(CCNC(=O)COC(=O)c2ncc(Cl)c(Cl)c2Cl)cc1OC`, the “activity, positive = re-replication” value is -0.637%.

For `C/C(=N\NC(=O)Cc1ccc(Cl)cc1)c1ccccn1`, the “activity, positive = re-replication” value is -8.75%.

`CCCOc1ccc(C(=O)C(CCC(CNCC)C(=O)c2ccc(OCCC)cc2)CNCC)cc1` (stereo not given): the Potency was 25.9 µM (active).

Regarding `Cc1ccc(C(CC(=O)O)NC(=O)c2ccc(S(=O)(=O)N3CCCC3)cc2)cc1` (stereo not given), the “activity, positive = re-replication” value is -3.45%.

Take `CC(OC(=O)Cc1ccc(F)cc1)C(=O)N1CCc2ccccc21` (stereo not given): the “activity, positive = re-replication” value was 3.1%.

On to `O=C1NN(c2ccccc2)C(=O)/C1=C/c1ccc(-c2cccc(C(=O)O)c2)o1`, for which the “activity, positive = re-replication” value was 10.3%.

Turning to `O=S(=O)(NCc1ccc(Cl)cc1Cl)c1cccs1`, the “activity, positive = re-replication” value was -8.83%.

As to `CS(=O)(=O)Nc1ccc(C2=NN(S(C)(=O)=O)C(c3cccs3)C2)cc1` (stereo not given), the “activity, positive = re-replication” value was 1.04%.

Turning to `Cc1ccc(Nc2nc(-c3ccc(O)cc3O)cs2)nc1`, the “activity, positive = re-replication” value was 24.9%.

For `CCOc1ccc(C(=O)Nc2cc(OC)ccc2OC)cc1`, the “activity, positive = re-replication” value is 1.23%.

Turning to `Cc1ccc(S(=O)(=O)Oc2ccc(/C=N/NC(=O)c3ccncc3)cc2)cc1`, the “activity, positive = re-replication” value is 11%.

`COc1cc(NS(=O)(=O)c2ccc(N=Cc3c(C)[nH]n(-c4ccccc4)c3=O)cc2)nc(OC)n1`: the “activity, positive = re-replication” value was 4.18%.

For `Cc1ccc(C)c(NC(=O)C(c2ccccc2)N2CCN(CC(=O)NC3CC3)CC2)c1` (stereo not given), the “activity, positive = re-replication” value was -1.84%.

`CCN(CC)S(=O)(=O)c1ccc(NC(=O)c2cccnc2Cl)c(NC(=O)c2cccnc2Cl)c1`: the Potency was 18.4 µM (active).

In the case of `COc1ccc(/C=C/C(=O)N2CCCC2)cc1OC`, the “activity, positive = re-replication” value was -0.699%.

With `CCCNC(=S)N1CCCC(c2nc3ccccc3[nH]2)C1` (stereo not given), the “activity, positive = re-replication” value is -49.5%.

Consider `CCOc1cccc2cc(C(=O)OCC(=O)Nc3c(C)cccc3CC)c(=O)oc12`, for which the “activity, positive = re-replication” value is -4.55%.

On to `Cn1nnnc1SCC(=O)Nc1sccc1C(N)=O`, for which the “activity, positive = re-replication” value was 0.751%.

Take `CCOc1cc(-c2cc(-c3ccc(NC(C)=O)cc3)nc(N)c2C#N)ccc1O`: the Potency is 18.4 µM (active).

For the compound `O=C1c2ccccc2C2=Nc3ccccc3SC(c3ccccc3F)C12` (stereo not given), the Potency is 6.51 µM (active).

Turning to `COc1ccccc1NS(=O)(=O)c1ccc(C)c(C(=O)NNC(=O)c2csc(N3CCOCC3)n2)c1`, the “activity, positive = re-replication” value was 10.5%.

With `COc1ccc2nc(N3CCCC(O)C3)c(C#N)cc2c1` (stereo not given), the “activity, positive = re-replication” value is 6.88%.

As for `O=C1NC(c2ccncc2)Nc2sc3c(c21)CCCC3` (stereo not given), the “activity, positive = re-replication” value is 11.3%.

Take `CCc1ccc(CNC(=O)C2CCN(c3nnc(C)c4c(C)n(-c5ccc(C)cc5)nc34)CC2)cc1`: the Potency was 7.31 µM (active).

Regarding `CC(C)(C)OC(=O)N(Cc1ccccc1)Cc1ccc(OCc2cccc(NC(=O)c3ccccc3)c2)cc1`, the “activity, positive = re-replication” value was 14.3%.
